# High-throughput results deposited in PubChem by National Center for Advancing Translational Sciences (NCATS).
# A selection: hits, their analogues and other compounds. The true share with any hit is near 12%.
# BAZ2B inh: BAZ2B (human) inhibition; AlphaScreen BAZ2B-H3K14Ac peptide displacement; 4.4% of 360,000 active; AID 504333; Q9UIF8; Potency, µM (doses to about 114 µM), for the others: top-dose activity change, negative = inhibition, most hits filed as inhibitors; note: % is set by controls: 0 for no effect and ±100 for the full control effect; nearly all actives have a fitted effect of over 60% in size
#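 BAZ2B 50 nM plus b-H3(5-23)K14Ac 50 nM, PBS pH 7.4/0.01% Tween-20, 30 min RT; compound added (max 110 uM), 30 min RT; streptavidin donor/Ni-chelate acceptor beads 10 ug/mL final, 20 min dark; AlphaScreen read.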
# G9a block: blocks human histone lysine methyltransferase G9a. Q96KQ7. G9a H3K9 monomethylation, AlphaScreen, 2 h. Potency, µM (top dose mostly 102 µM), inactives show top-dose activity, negative = inhibition, most hits filed as inhibitors. 8.8% of 350,000 active. AID 504332; note: % is set by controls: 0 for no effect and ±100 for the full control effect; nearly all actives have a fitted effect of over 75% in size
#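 Chemiluminescent proximity detection of H3K9 monomethylation, read after 10 min bead incubation in the dark. Reaction: 20 nM G9a, 500 nM biotin-H3K9 peptide, 20 uM SAM cofactor, 2 h, room temperature, following 15 min enzyme-compound preincubation.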
# Sfp PPTase inh: Sfp phosphopantetheinyl transferase inhibition; Biochemical Sfp PPTase activity, qHTS; 3.5% of 310,000 active; Q9F4F7; AID 1490; Potency, µM, inactives show largest response in the series, negative = inhibition, actives largely listed as inhibitors;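 note: the enzyme is Sfp with the accession as filed and its product quenches rhodamine fluorescence; 0% = enzyme reaction without inhibitor and -100% = no enzyme wells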
#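 Sfp 15 nM + cpd, 15 min RT; start w/ rhodamine-CoA 5 uM, BHQ-2-YbbR 12.5 uM (final); 50 mM Hepes pH 7.6, 10 mM MgCl2, 0.01% NP-40, 0.01% BSA; read 525/598 nm at 0 and 30 min.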
# JMJD2A Tudor: JMJD2A Tudor domain (human) inhibition; O75164; AlphaScreen JMJD2A-Tudor / H3K4me3 peptide binding; Potency, µM (titrated, usually from 114 µM), for inactives: at the highest dose activity change, negative = inhibition, actives largely listed as inhibitors; 4.4% of 390,000 active; AID 504339; note: % is set by controls: 0 for no effect and ±100 for the full control effect; nearly all actives have a fitted effect of over 50% in size
# Target sequence (O75164 whole entry, looked up, the tested form may be a part): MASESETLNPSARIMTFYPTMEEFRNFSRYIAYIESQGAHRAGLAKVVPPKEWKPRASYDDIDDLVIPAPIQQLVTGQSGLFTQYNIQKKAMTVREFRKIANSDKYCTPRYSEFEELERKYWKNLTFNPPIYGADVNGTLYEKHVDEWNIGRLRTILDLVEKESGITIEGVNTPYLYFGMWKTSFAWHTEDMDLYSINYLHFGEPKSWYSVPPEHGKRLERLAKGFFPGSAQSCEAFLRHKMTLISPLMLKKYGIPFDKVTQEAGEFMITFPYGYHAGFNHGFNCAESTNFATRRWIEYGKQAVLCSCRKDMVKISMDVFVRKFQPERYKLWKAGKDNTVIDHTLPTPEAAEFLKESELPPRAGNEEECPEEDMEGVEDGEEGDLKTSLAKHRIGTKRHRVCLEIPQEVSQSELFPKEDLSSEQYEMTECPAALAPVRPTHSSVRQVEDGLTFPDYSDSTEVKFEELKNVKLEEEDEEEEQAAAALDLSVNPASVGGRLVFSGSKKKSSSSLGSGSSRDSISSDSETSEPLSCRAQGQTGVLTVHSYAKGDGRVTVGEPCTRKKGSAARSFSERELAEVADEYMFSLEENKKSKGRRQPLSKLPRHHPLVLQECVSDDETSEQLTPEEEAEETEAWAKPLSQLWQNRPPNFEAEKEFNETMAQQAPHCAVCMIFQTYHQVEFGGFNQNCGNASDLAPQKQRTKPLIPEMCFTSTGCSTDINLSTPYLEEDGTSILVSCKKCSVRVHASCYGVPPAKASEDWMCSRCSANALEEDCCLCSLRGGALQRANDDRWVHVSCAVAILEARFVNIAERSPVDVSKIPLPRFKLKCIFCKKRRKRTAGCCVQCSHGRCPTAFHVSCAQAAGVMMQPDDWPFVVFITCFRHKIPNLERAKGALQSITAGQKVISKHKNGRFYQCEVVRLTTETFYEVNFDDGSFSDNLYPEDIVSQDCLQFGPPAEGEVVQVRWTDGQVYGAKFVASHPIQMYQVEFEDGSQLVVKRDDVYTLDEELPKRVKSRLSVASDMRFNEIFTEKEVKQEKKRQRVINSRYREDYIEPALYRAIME
# HP1b chromo inh: HP1-beta chromodomain-methylated histone interaction inhibition; Potency, µM (doses to about 114 µM), inactives show at the top dose activity change, negative = inhibition, most hits filed as inhibitors; AlphaScreen HP1-beta / biotin-H3K9me3 peptide binding; P83916; AID 540317; 0.56% of 390,000 active; note: nearly all actives have a fitted effect of over 70% in size
#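 Compound inhibition of the preformed complex between 50 nM HP1-beta and 50 nM biotinylated H3K9me3 peptide was read by AlphaScreen. Buffer was PBS pH 7.4 with 0.01% Tween-20. Incubations ran 30 min at room temperature, with 10 ug/mL donor/acceptor beads.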
# L3MBTL1 block: blocks human L3MBTL1 | AlphaScreen L3MBTL1–H3K9me1 peptide binding | Q9Y468 | Potency, µM (top dose mostly 57.1 µM), for inactives: top-dose activity, negative = inhibition, hits mostly inhibitors | 0.66% of 230,000 active; note: % is set by controls: 0 for no effect and ±100 for the full control effect; nearly all actives have a fitted effect of over 60% in size
#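 First, the protein-peptide complex forms for 30 min at room temperature (L3MBTL1 50 nM, biotinylated H3K9me1 peptide 75 nM). Next, compounds are pin-transferred and incubated 30 min. Finally, AlphaScreen beads are added and read after 30 min.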
# The depositor's hits bear a star; ? = inconclusive; . = not tested or not shown; ! = not confirmed by another sample; [ ] = dose if it differs, or a comment. Calls come from the whole dose curve; as a rule, active = well fitted curve in the direction sought with a large enough effect; inconclusive = small, poorly fitted or top-dose-only effect, or another doubt; inactive = no such curve, though single readings can be large; an effect the other way counts as inactive or inconclusive. Potency is the fitted concentration of half-maximal effect.
SMILES,BAZ2B inh,G9a block,Sfp PPTase inh,JMJD2A Tudor,HP1b chromo inh,L3MBTL1 block
CC(=O)Oc1ccc(N(C(C)=O)S(=O)(=O)c2ccc(C)cc2C)c2ccccc12,-0.5%,15.1%[59 µM],6.5%,-12.0%,?,-2.9%
COc1cc2c(cc1NC(=O)CSc1ccccn1)oc1ccccc12,4.3%,-5.1%[59 µM],44.7µM*,-8.3%,16.3%,3.1%
CCOc1ccc(N/N=C(/C#N)C(N)=O)cc1,-13.8%,?,11.9%,-30.2%,16.2%,-5.9%
Cc1ccnc(Nc2nc(-c3sc(C)nc3C)cs2)c1,.,.,.,79.4µM*,?,.
COc1cccc(-c2nnc(SCc3ccc(C#N)cc3)n2Cc2ccco2)c1,-29.0%,35.5µM*,?,?,9.7%,-18.2%
Cc1ncc([N+](=O)[O-])n1CC(=O)Nc1ccc(Br)cc1,2.4%,50.4%,9.5%,-15.6%,54.5%,.
Cc1ccc(CNC(=O)CN2C(=O)C3(SCC(=O)N3c3ccc(F)c(F)c3)c3ccccc32)cc1 (centres undefined),4.3%[57.1 µM],-7.9%[59 µM],.,-26.5%,-6.1%,.
CCOc1ccc(CNC(=O)C2CCCN(c3nc4c(C)cc(C)cc4s3)C2)cc1 (centres undefined),-14.6%,16.2%[59 µM],.,-5.1%,42.4%,.
COc1ccc(C(=O)Nc2ccc3c(c2)nc2n3CCSC2)cc1,-26.2%,50.1µM*,13.0%,-6.6%,-0.5%,-0.2%
COc1cccc(NC(=O)CN(C)C(=O)c2cccc(NS(=O)(=O)c3ccccc3)c2)c1,11.3%,-4.1%[12.7 µM],.,-8.8%,23.1%,1.4%
COc1ccc(CC(=O)Nc2ccc(S(=O)(=O)Nc3cc(C)on3)cc2)cc1OC,10.7%,-0.2%,19.1%,-6.2%,12.1%,-1.2%
CCc1ccc2nc(N3C(=O)C(O)=C(C(=O)c4ccco4)C3c3cccs3)sc2c1 (centres undefined),50.1µM*,?,-15.6%,?,?,?
O=C(N/N=C/c1cccnc1)c1cccc(S(=O)(=O)Nc2cccc(Cl)c2)c1,-13.0%,-0.1%,11.4%,-5.2%,11.5%,10.6%
O=C(CCn1c(=S)[nH]c2ccccc2c1=O)N1CCCCC1,-10.7%,.,-5.8%,-7.6%,4.9%[57 µM],.
Cc1cc2oc(=O)cc(-c3ccccc3)c2c(C)c1-c1ccc(N(C)C)cc1,.,28.2µM*,-6.6%,?,-12.3%,-19.9%
COc1cccc(NC(=O)CN(C)C(=O)c2ccc(Cl)c(S(=O)(=O)N3CCCCCC3)c2)c1,10.5%,70.8µM*,.,-21.8%,-1.4%,-7.2%
O=C(c1noc2c1CCc1ccccc1-2)N1CCOCC1,0.8%,11.6%[12.7 µM],11.5%,-3.8%,16.0%,8.4%
CCn1cc(C(=O)N2CCN(c3ccccc3OC)CC2)c(=O)c2cc(S(=O)(=O)N3CCC(C)CC3)ccc21,.,-7.3%[59 µM],.,-26.7%,0.3%,.
CCOc1cc(C(=O)Nc2cc3c(cc2N2CCOCC2)n(C)c(=O)n3C)cc(OCC)c1OCC,-32.9%,13.6%,9.6%,25.1µM*!,16.9%,.
N#CCC(=O)N/N=C/c1cc([N+](=O)[O-])ccc1N1CCOCC1,?,17.5%,5.3%,-12.0%[11.4 µM],18.1%,?
Cc1cc(C)cc(OCC(=O)Nc2ccc(-c3nc4ccccc4s3)cc2)c1,-3.3%,-6.0%[59 µM],.,-9.9%,16.3%,.
O=C(COC(=O)CCc1c[nH]c(=O)[nH]1)Nc1cccc(Cl)c1,0.2%,39.8µM*,-11.3%,-10.8%,37.3%,4.6%
CCc1ccc(NC(=O)c2sc3nc(C)c(Cl)c(C)c3c2N)cc1,-28.3%,-30.0%[59 µM],.,-1.5%,68.0%,.
CO[C@H]1/C=C/O[C@@]2(C)Oc3c(C)c(O)c4c(O)c(c(/C=N\N5CCN(C6CCCC6)CC5)c(O)c4c3C2=O)NC(=O)/C(C)=C\C=C\[C@H](C)[C@H](O)[C@@H](C)[C@@H](O)[C@@H](C)[C@H](OC(C)=O)[C@@H]1C,.,?,-19.1%,.,.,.
COCCn1c(C23CC4CC(CC(C4)C2)C3)n[nH]c1=S,-4.8%,?,31.6µM*,7.08µM*,27.9%,-1.4%[11.4 µM]
SMILES,BAZ2B inh,G9a block,Sfp PPTase inh,JMJD2A Tudor,HP1b chromo inh,L3MBTL1 block
CCOc1ccc(CNC(=O)CCn2nc(C)c3c(C)n(-c4ccccc4)nc3c2=O)cc1,20.7%,13.0%[59 µM],.,-14.5%,71.8%,.
Cc1ccc(C2(C)NC(=O)N(CC(=O)Nc3nc(-c4ccccn4)cs3)C2=O)cc1 (centres undefined),79.4µM*,-2.4%[0.501 µM],.,39.8µM*,31.6µM*,?
Cc1ccc(NC(=O)CSc2nccn2-c2ccccc2)cc1,?,?,.,?,-25.9%,.
CCN(CC)c1ccc(NC(=O)CC2Oc3ccccc3NC2=O)c(C)c1 (centres undefined),10.3%,10µM*,?,-11.0%,32.7%,.
CC1CCc2c(sc(NC(=O)/C=C/c3cccs3)c2C(=O)O)C1 (centres undefined),?,?,16.2%,-35.2%,-2.8%,.
Cc1cccc2sc(NC(=O)C3=NN(c4ccccc4)C(=O)CC3)nc12,-2.7%,50.1µM*,-2.4%,-7.0%,36.3%,-7.3%
CCCC(=O)NC(=S)Nc1ccc(NC(=O)c2cccs2)cc1,2.7%,11.2µM*,13.3%,-7.4%,44.0%,.
CCn1c(O)c(N=NC(=O)CNc2ccc(C)cc2)c2ccccc21,31.6µM*,?,9.9%,56.2µM*,?,-23.7%
COC(=O)C(C(C)=O)C1c2ccccc2C=C(C)N1C(=O)OC (centres undefined),.,.,-12.9%,.,.,.
CCN1/C(=C/c2cc[n+](C)cc2)C=Cc2cc(C)ccc21,?,2.24µM*,?,?,?,-9.4%
Cc1ccc(NC(=O)CSc2nnc(C3CC3)n2CC2CCCO2)c(C)c1 (centres undefined),-2.1%,4.2%,2.9%,4.9%,34.8%,.
Cc1n[nH]c(=O)c2c(NC(=O)COC(=O)c3cccc(OC(F)F)c3)oc(C)c12,15.3%,10µM*,.,-9.7%,44.4%,3.5%
CN(C)c1ccc(-c2nc(-n3ccnc3)c3ccccc3n2)cc1,.,5.4%[0.501 µM],-3.2%,.,.,.
O=C(/C(N=Nc1cccc(C(F)(F)F)c1)=C(/O)c1cccs1)C(F)(F)F,?,20µM*,-5.5%,50.1µM*,?,-16.6%
O=C(/C=C/c1ccc(Br)cc1)c1ccc(NC(=O)c2ccco2)cc1,?,-5.4%[59 µM],-8.5%,-21.9%,10.7%,-4.5%
C[C@@H](NC(=O)[C@@H]1Cc2ccccc2CN1)C(=O)NCC1CCCO1 (some centres undefined),-16.7%,50.1µM*,3.2%,13.6%,38.8%,.
O=C(c1ccncc1)N1CCC2(CC1)CCN(c1ccccc1)CC2,.,-18.1%[12.7 µM],-2.0%,.,.,.
